Data reported in PubChem BioAssay AID1159580 (chemical genetic matrix, 2015).
“And” between values parts separate entries of the source, which are not always exact repeats. Equal values may be shown once. Out of some 5,500 compounds screened, about 2,000 (36%) were called active. Inconclusive results (about 18%) are left out. Rule as the data show it: active = normalized growth mostly below about 0.91 (no sharp cut-off); inconclusive = no clear call, values can overlap the other calls; inactive = mostly above about 0.92. Some of the results follow. Where a structure was tested more than once in an assay, its records may differ in their call.

Assay: chemical genetic growth profiling, strain panel (AID 1159580);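 also: tested at 20 µM; growth read once vehicle control cultures reached saturation at 30 °C; 1 = growth at the plate median or of vehicle wells; lower values mean less growth of the strain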
Settings: growth OD

Measured: normalized growth

Cc1nc2sccn2c(=O)c1CCN1CCC(=C(c2ccc(F)cc2)c2ccc(F)cc2)CC1
inactive: S. cerevisiae deletion strains, locus YAL040C, strain CLN3, stronger effect = lower value 1 | S. cerevisiae deletion strains, locus YBR229C, strain ROT2, stronger effect = lower value 0.992 | S. cerevisiae deletion strains, locus YCL061C, strain MRC1 (second series), stronger effect = lower value 1 | S. cerevisiae deletion strains, locus YDL185W, strain tfp1, stronger effect = lower value 1.01 | S. cerevisiae deletion strains, locus YDR101C, strain arx1, stronger effect = lower value 0.945 | S. cerevisiae deletion strains, locus YDR363W, strain ESC2, stronger effect = lower value 1.01 | S. cerevisiae deletion strains, locus YER110C, stronger effect = lower value 1 | S. cerevisiae deletion strains, locus YGL078C, strain dbp3, stronger effect = lower value 1 | S. cerevisiae deletion strains, locus YHR079C, strain IRE1, stronger effect = lower value 0.959 | S. cerevisiae deletion strains, locus YHR094C, strain hxt1, stronger effect = lower value 1 | S. cerevisiae deletion strains, locus YIL125W, strain kgd1, stronger effect = lower value 1 | S. cerevisiae deletion strains, locus YJL134W, strain LCB3, stronger effect = lower value 1.01 | S. cerevisiae deletion strains, locus YJL168C, strain set2, stronger effect = lower value 0.998 | S. cerevisiae deletion strains, locus YJR066W, strain TOR1, stronger effect = lower value 0.965 | S. cerevisiae deletion strains, locus YKL009W, strain mrt4, stronger effect = lower value 0.967 | S. cerevisiae deletion strains, locus YKL068W, stronger effect = lower value 0.999 | S. cerevisiae deletion strains, locus YKL085W, strain MDH1 (second series), stronger effect = lower value 0.992 | S. cerevisiae deletion strains, locus YKL085W, strain MDH1, stronger effect = lower value 0.992 | S. cerevisiae deletion strains, locus YLR102C, strain apc9, stronger effect = lower value 0.999 | S. cerevisiae deletion strains, locus YLR113W, strain HOG1, stronger effect = lower value 0.979 | S. cerevisiae deletion strains, locus YLR371W, strain rom2, stronger effect = lower value 0.978 | S. cerevisiae deletion strains, locus YML124C, strain tub3, stronger effect = lower value 1 | S. cerevisiae deletion strains, locus YMR078C, strain ctf18, stronger effect = lower value 1 | S. cerevisiae deletion strains, locus YNL183C, strain NPR1, stronger effect = lower value 0.935 | S. cerevisiae deletion strains, locus YNL250W, strain rad50, stronger effect = lower value 0.988 | S. cerevisiae deletion strains, locus YNL271C, strain bni1, stronger effect = lower value 0.992 | S. cerevisiae deletion strains, locus YNL298W, strain CLA4, stronger effect = lower value 0.999 | S. cerevisiae deletion strains, locus YOL012C, strain htz1 0.498 | S. cerevisiae deletion strains, locus YOL147C, strain pex11, stronger effect = lower value 0.984 | S. cerevisiae deletion strains, locus YOR083W, strain WHI5 (second series), stronger effect = lower value 0.985 | S. cerevisiae deletion strains, locus YOR136W, strain idh2, stronger effect = lower value 0.94 | S. cerevisiae deletion strains, locus YOR144C, strain elg1, stronger effect = lower value 1.01 | S. cerevisiae deletion strains, locus YOR231W, strain MKK1, stronger effect = lower value 0.999 | S. cerevisiae deletion strains, locus YOR316C, strain cot1, stronger effect = lower value 0.996 | S. cerevisiae deletion strains, locus YPL256C, strain CLN2, stronger effect = lower value 0.962 | S. cerevisiae deletion strains, locus YPR119W, strain clb2, stronger effect = lower value 1.01 | S. cerevisiae deletion strains, locus YPR141C, strain kar3, stronger effect = lower value 0.997
0.354 (active) and 0.987 (inactive): S. cerevisiae deletion strains, locus YJL095W, strain BCK1, stronger effect = lower value
0.802 (active) and 0.999 (inactive): S. cerevisiae deletion strains, locus YDR150W, strain NUM1, stronger effect = lower value
0.637 (active) and 1.1 (inactive): S. cerevisiae deletion strains, locus YNL128W, strain TEP1, stronger effect = lower value
0.132 (active) and 0.945 (inactive): S. cerevisiae deletion strains, locus YGR229C, strain SMI1, stronger effect = lower value
0.733 (active) and 1 (inactive): S. cerevisiae deletion strains, locus YMR263W, strain SAP30, stronger effect = lower value
0.36 (active) and 0.998 (inactive): S. cerevisiae deletion strains, locus YJR075W, strain HOC1, stronger effect = lower value
active: S. cerevisiae deletion strains, locus YBR021W, strain FUR4, stronger effect = lower value 0.338 | S. cerevisiae deletion strains, locus YCL029C, strain bik1, stronger effect = lower value 0.885 | S. cerevisiae deletion strains, locus YDL035C, strain GPR1, stronger effect = lower value 0.536 | S. cerevisiae deletion strains, locus YDL074C, strain BRE1, stronger effect = lower value 0.395 | S. cerevisiae deletion strains, locus YDL101C, strain DUN1, stronger effect = lower value 0.758 | S. cerevisiae deletion strains, locus YDL134C, strain PPH21, stronger effect = lower value 0.404 | S. cerevisiae deletion strains, locus YDL192W, strain arf1, stronger effect = lower value 0.844 | S. cerevisiae deletion strains, locus YDR162C, strain NBP2, stronger effect = lower value 0.0773 | S. cerevisiae deletion strains, locus YDR318W, strain mcm21, stronger effect = lower value 0.865 | S. cerevisiae deletion strains, locus YDR388W, stronger effect = lower value 0.222 | S. cerevisiae deletion strains, locus YDR502C, strain sam2, stronger effect = lower value 0.832 | S. cerevisiae deletion strains, locus YEL061C, strain CIN8, stronger effect = lower value 0.672 | S. cerevisiae deletion strains, locus YER002W, strain NOP16, stronger effect = lower value 1.21 [resistant] | S. cerevisiae deletion strains, locus YER155C, strain BEM2, stronger effect = lower value 0.897 | S. cerevisiae deletion strains, locus YER167W, strain BCK2, stronger effect = lower value 0.692 | S. cerevisiae deletion strains, locus YGL086W, strain mad1, stronger effect = lower value 0.808 | S. cerevisiae deletion strains, locus YGL248W, strain PDE1, stronger effect = lower value 0.511 | S. cerevisiae deletion strains, locus YGR078C, strain PAC10, stronger effect = lower value 0.695 | S. cerevisiae deletion strains, locus YGR135W, strain pre9, stronger effect = lower value 0.683 | S. cerevisiae deletion strains, locus YGR252W, strain gcn5, stronger effect = lower value 0.487 | S. cerevisiae deletion strains, locus YHR079C, strain IRE1 (second series), stronger effect = lower value 0.902 | S. cerevisiae deletion strains, locus YHR200W, strain rpn10, stronger effect = lower value 0.914 | S. cerevisiae deletion strains, locus YIL066C, strain RNR3, stronger effect = lower value 0.571 | S. cerevisiae deletion strains, locus YIL073C, strain SPO22, stronger effect = lower value 0.279 | S. cerevisiae deletion strains, locus YIR030C, strain dcg1, stronger effect = lower value 0.917 | S. cerevisiae deletion strains, locus YJL187C, strain SWE1 (second series), stronger effect = lower value 0.547 | S. cerevisiae deletion strains, locus YJR043C, strain POL32, stronger effect = lower value 0.69 | S. cerevisiae deletion strains, locus YKL190W, strain CNB1, stronger effect = lower value 0.604 | S. cerevisiae deletion strains, locus YKR001C, strain vps1, stronger effect = lower value 0.139 | S. cerevisiae deletion strains, locus YLR039C, strain RIC1, stronger effect = lower value 0.303 | S. cerevisiae deletion strains, locus YLR058C, strain SHM2, stronger effect = lower value 0.613 | S. cerevisiae deletion strains, locus YLR262C, strain YPT6, stronger effect = lower value 0.289 | S. cerevisiae deletion strains, locus YLR268W, strain sec22, stronger effect = lower value 0.624 | S. cerevisiae deletion strains, locus YLR330W, strain CHS5, stronger effect = lower value 0.833 | S. cerevisiae deletion strains, locus YLR342W, strain FKS1 (second series), stronger effect = lower value 0.56 | S. cerevisiae deletion strains, locus YLR418C, strain cdc73, stronger effect = lower value 0.451 | S. cerevisiae deletion strains, locus YML016C, strain PPZ1, stronger effect = lower value 0.65 | S. cerevisiae deletion strains, locus YML032C, strain rad52, stronger effect = lower value 0.825 | S. cerevisiae deletion strains, locus YMR223W, strain ubp8, stronger effect = lower value 0.816 | S. cerevisiae deletion strains, locus YNL067W, strain RPL9B, stronger effect = lower value 0.72 | S. cerevisiae deletion strains, locus YNL175C, strain NOP13, stronger effect = lower value 1.28 [resistant] | S. cerevisiae deletion strains, locus YNL197C, strain WHI3, stronger effect = lower value 1.19 [resistant] | S. cerevisiae deletion strains, locus YNL233W, strain BNI4, stronger effect = lower value 0.573 | S. cerevisiae deletion strains, locus YNL307C, strain MCK1, stronger effect = lower value 0.863 | S. cerevisiae deletion strains, locus YNL322C, strain KRE1, stronger effect = lower value 0.67 | S. cerevisiae deletion strains, locus YNR052C, strain pop2, stronger effect = lower value 0.773 | S. cerevisiae deletion strains, locus YOL006C, strain TOP1, stronger effect = lower value 0.138 | S. cerevisiae deletion strains, locus YOR061W, strain CKA2, stronger effect = lower value 0.646 | S. cerevisiae deletion strains, locus YOR069W, strain VPS5, stronger effect = lower value 0.861 | S. cerevisiae deletion strains, locus YOR184W, strain ser1, stronger effect = lower value 0.729 | S. cerevisiae deletion strains, locus YPL055C, strain LGE1, stronger effect = lower value 0.268 | S. cerevisiae deletion strains, locus YPR163C, strain tif3, stronger effect = lower value 0.722 | S. cerevisiae deletion strains, locus YPR167C, strain met16, stronger effect = lower value 0.906 | S. cerevisiae deletion strains, strain wtn01, stronger effect = lower value 0.776 | S. cerevisiae strains, strain wild type, stronger effect = lower value 0.592
0.65 (active) and 0.981 (inactive): S. cerevisiae deletion strains, locus YHR030C, strain SLT2, stronger effect = lower value
0.732 (active) and 0.816 (inactive): S. cerevisiae deletion strains, locus YNL153C, strain GIM3, stronger effect = lower value
0.65 (active) and 1.01 (inactive): S. cerevisiae deletion strains, locus YAL013W, strain DEP1, stronger effect = lower value
0.206 (active) and 1.03 (inactive): S. cerevisiae deletion strains, locus YMR307W, strain GAS1, stronger effect = lower value
